From PubChem BioAssay (Tox21) come the findings set out here.

Experiment [1] in a line: qHTS assay to identify small molecule agonists of the hypoxia (HIF-1) signaling pathway - cell viability counter screen (AID 1224844; calls by dose curve; also: nearly all actives have a fitted effect of over 50% in size). A digest of the protocol:
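Cytotoxicity was measured in parallel with the HRE-driven beta-lactamase readout: after 17 hrs of compound exposure at 37C, HRE-bla ME-180 cells received CellTiter-Glo and luminescence was recorded 30 min later.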
On the technique in general: qHTS replaces the single test concentration by a dilution series.

A short description of experiment [2]: qHTS assay to identify small molecule agonists of H2AX (AID 1224845; active = well fitted activation curve with a large enough effect in the signal ratio in the repeat runs, not every such curve was filed as active; the % refers to the signal ratio). A digest of the protocol: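 Wild-type CHO-K1 cells plated overnight, then exposed 3 hr at 37C to compounds at 15 concentrations (0.76% DMSO). Lysed, then HTRF anti-pH2AX(S139)-cryptate/anti-H2AX-d2 detection after 24 hr at room temperature; emissions 665 and 620 nm.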
Experiment [3] in a line: qHTS assay to identify small molecule agonists of the hypoxia (HIF-1) signaling pathway (AID 1224846; active = well fitted activation curve with a large enough effect in the signal ratio in the repeat runs, not every such curve was filed as active; the % refers to the signal ratio). Put shortly:
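Compounds from the Tox21 10K library, dissolved in DMSO, are tested for induction of a hypoxia response element–controlled beta-lactamase reporter in ME-180 cells. Exposure lasts 17 hrs at 37C after a 5 hr settling period, followed by CCF4-AM FRET substrate.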

A short description of experiment [4]: qHTS assay to identify small molecule agonists of H2AX - cell viability counter screen (AID 1224847; calls by dose curve; also: nearly all actives have a fitted effect of over 30% in size; also: potency is read from the fitted curve at half-maximal effect). Put shortly:
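Viability of CHO-K1 (wild type) cells after 3 hr compound exposure was measured by CellTiter-Glo luminescence.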

A short description of experiment [5]: qHTS assay to identify small molecule agonists of the estrogen related receptor (ERR) signaling pathway from Tox21 library (AID 1224849; calls by dose curve; also: nearly all actives have a fitted effect of over 15% in size). The settings on record: ERR reporter cell line, ONE-Glo luciferase, 18 h; at 92.4 µM (top of the series) unless noted. A digest of the protocol:
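Cells carrying the ERR reporter were plated and allowed to settle for 6 h, exposed to library compounds for 18 h at 37 C, then lysed with ONE-Glo and luminescence measured.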

Experiment [6] can be described thus: qHTS RealTime-Glo MT Cell Viability Assay in HepG2 cells - 24 hour (AID 1224867). Also: nearly all actives have a fitted effect of over 50% in size. A digest of the protocol:
(§1)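 Viability was tracked continuously by NanoLuc luminescence from prosubstrate reduced by living HepG2 cells, at successive time points over 40 h of compound exposure. Cells with reagent were preincubated 5 h at 37 °C before compound addition.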

Experiment [7] can be described thus: A CellTox Green Cytotoxicity Assay to monitor cytotoxicity in HEK293 cells - 0 hour (AID 1224869). Also: nearly all actives have a fitted effect of over 50% in size. A digest of the protocol:
(§2)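 Cells (HEK293, 600/well) and dye reagent are dispensed together. After 5 h at 37 C, 23 nL compound is pinned in. Plates stay at 37 C for 40 h with fluorescence read at 0h, 8h, 16h, 24h, 32h and 40h.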

Experiment [8] can be described thus: qHTS RealTime-Glo MT Cell Viability Assay in HepG2 cells - 40 hour (AID 1224870). Also: nearly all actives have a fitted effect of over 50% in size. Put shortly:
(§3)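 HepG2 cells mixed with RealTime-Glo MT reagents (NanoLuc plus cell-permeant prosubstrate) were seeded at 600 cells/well, incubated 5 h at 37 C/5% CO2, then pinned with compounds in DMSO; nonlytic luminescence tracked viability during 40 h treatment.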

Experiment [9] in a line: qHTS RealTime-Glo MT Cell Viability Assay in HepG2 cells - 8 hour (AID 1224873). Also: nearly all actives have a fitted effect of over 55% in size. A digest of the protocol:
as §3

Experiment [10] is described as follows: A CellTox Green Cytotoxicity Assay to monitor cytotoxicity in HepG2 cells - 16 hour (AID 1224876). Also: nearly all actives have a fitted effect of over 45% in size. Put shortly:
(§4)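 Cells and non-lytic dye reagent are dispensed together (600 HepG2 cells/well) and incubated 5 h before DMSO compound transfer. Kinetic fluorescence is then recorded in the same wells during 40 h at 37 C.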

Experiment [11] can be described thus: qHTS RealTime-Glo MT Cell Viability Assay in HepG2 cells - 32 hour (AID 1224877). Also: nearly all actives have a fitted effect of over 55% in size. A digest of the protocol: as §1
Experiment [12] is described as follows: A CellTox Green Cytotoxicity Assay to monitor cytotoxicity in HepG2 cells - 24 hour (AID 1224878). Also: nearly all actives have a fitted effect of over 45% in size. A digest of the protocol:
as §4

A short description of experiment [13]: A CellTox Green Cytotoxicity Assay to monitor cytotoxicity in HepG2 cells - 40 hour (AID 1224879). Also: nearly all actives have a fitted effect of over 40% in size. Put shortly:
as §4

Experiment [14] is described as follows: qHTS RealTime-Glo MT Cell Viability Assay in HEK293 cells - 0 hour (AID 1224880). Also: top concentration of the series differs between compounds; nearly all actives have a fitted effect of over 45% in size. Put shortly:
(§5)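 Real-time viability in HEK293: signal arises when living cells convert a prosubstrate for NanoLuc in the medium, so luminescence tracks viable cell number. Compound (23 nL, DMSO) added 5 h post-seeding; kinetic reads at 0–40 h, 37 C.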

Experiment [15] can be described thus: qHTS assay to identify small molecule antagonists of the estrogen related receptor (ERR) signaling pathway from Tox21 library (AID 1224848). Also: nearly all actives have a fitted effect of over 50% in size. A digest of the protocol: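 First, 2,000 ERR cells per well were plated and held 6 h at 37 C/5% CO2. Next, compounds in DMSO were pinned in and left 18 h at 37 C. Finally, ONE-Glo was added and luminescence read after 30 min at room temperature.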

A short description of experiment [16]: qHTS RealTime-Glo MT Cell Viability Assay in HEK293 cells - 32 hour (AID 1224868). Put shortly:
(§6)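 Viability tracked continuously by luminescence as live cells reduce a prosubstrate for NanoLuc; HEK293 cells preincubated 5 h, compound-treated at 37 C, and read at 0, 8, 16, 24, 32 and 40 h.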

The nature of experiment [17]: A CellTox Green Cytotoxicity Assay to monitor cytotoxicity in HEK293 cells - 40 hour (AID 1224871). Also: nearly all actives have a fitted effect of over 45% in size. A digest of the protocol:
as §2

Experiment [18] is described as follows: qHTS RealTime-Glo MT Cell Viability Assay in HEK293 cells - 16 hour (AID 1224872). A digest of the protocol:
as §6

Experiment [19] in a line: qHTS RealTime-Glo MT Cell Viability Assay in HEK293 cells - 40 hour (AID 1224874). Also: nearly all actives have a fitted effect of over 50% in size. The settings on record: RealTime-Glo luminescence; max response: active compounds read low. A digest of the protocol: as §5
Experiment [20] in a line: A CellTox Green Cytotoxicity Assay to monitor cytotoxicity in HEK293 cells - 24 hour (AID 1224875). Also: nearly all actives have a fitted effect of over 45% in size. A digest of the protocol:
as §2

Molecules are shown by their SMILES. Values without a mark were called inactive. Inconclusive results are not listed. Calls of active or inactive are those of the source. Unless noted, calls follow the shape of the dose curve; as a rule, active = well fitted curve in the direction sought with a large enough effect in the repeat runs; inconclusive = weak or mixed curves; inactive = no such curve, though single readings can be large; an effect the other way counts as inactive or inconclusive.
% is scaled to controls: 0 for no effect and ±100 for the full control effect.

For the compound `Oc1cc(Cl)cc(Cl)c1`, the Potency result in [1], in experiment [2], in experiment [3], in experiment [6], in experiment [7] and in experiment [8] was “inactive” each time. Also, the Potency result in experiment [9], in [10], in experiment [11], in [12], in experiment [13] and in [14] was “inactive” each time. The Potency in [4] was 90.7 µM (active). For the same compound, the activity change, positive = activation in [5] is -48.8%.
On to `CCN(CC)Cc1nccn1-c1ccc([N+](=O)[O-])cc1C(=O)c1ccccc1Cl`, for which the Potency entry in [1], in experiment [2], in experiment [3], in [4], in [15] and in experiment [6] was “inactive” each time. In addition, the Potency result in experiment [16], in experiment [7], in [8], in experiment [17], in experiment [18] and in [9] was “inactive” each time. Besides, the Potency entry in experiment [20], in experiment [10], in [11], in experiment [12], in experiment [13] and in experiment [14] was “inactive” in each case. Besides, the activity change, positive = activation in [5] was -10.7% [at 42.5 µM]. In experiment [19], the max response is -11.1%.
Turning to `Oc1ccc(Cl)c(Cl)c1`, the Potency result in [1], in experiment [2], in experiment [3], in experiment [15], in experiment [6] and in experiment [7] was “inactive” in each case. Besides, the Potency result in [8], in experiment [17], in experiment [18], in experiment [9], in experiment [20] and in experiment [10] was “inactive” in each case. The Potency result in experiment [11], in [12] and in experiment [13] was “inactive” each time. The Potency in experiment [4] is 49.7 µM (active). The activity change, positive = activation in [5] was -11.7%. Also, the max response in experiment [19] is -18.2%.
For `ClC1=C(Cl)[C@]2(Cl)[C@@H]3[C@H]4C[C@H]([C@@H]5O[C@H]45)[C@@H]3[C@@]1(Cl)C2(Cl)Cl`, the Potency result in [1], in [2], in experiment [3], in experiment [4], in experiment [6] and in [16] was “inactive” in each case. Moreover, the Potency result in [7], in [8], in [17], in [18], in [9] and in experiment [20] was “inactive” throughout. In addition, the Potency result in experiment [10], in [11], in [12], in [13] and in experiment [14] was “inactive” each time. Besides, the activity change, positive = activation in [5] was -25%. For the same compound, the max response in experiment [19] is 3.07%.
For `O=[N+]([O-])c1ccccc1-c1ccccc1`, the Potency entry in experiment [1], in experiment [2], in experiment [3], in experiment [4], in experiment [15] and in [6] was “inactive” throughout. Further, the Potency result in [16], in experiment [7], in experiment [8], in [17], in experiment [18] and in experiment [9] was “inactive” each time. Also, the Potency entry in experiment [20], in experiment [10], in [11], in experiment [12], in experiment [13] and in [14] was “inactive” each time. In experiment [5], the activity change, positive = activation is -1.13%. Moreover, the max response in experiment [19] is 4.62%.
`COc1cnc(OC)n2nc(NS(=O)(=O)c3c(OCC(F)F)cccc3C(F)(F)F)nc12`: the Potency entry in experiment [1], in [2], in experiment [3], in [4], in experiment [6] and in experiment [16] was “inactive” each time. The Potency entry in experiment [7], in [8], in experiment [17], in experiment [18], in [9] and in experiment [20] was “inactive” throughout. Further, the Potency entry in [10], in experiment [11], in experiment [12], in experiment [13] and in [14] was “inactive” each time. Also, the activity change, positive = activation in experiment [5] was 0.129%. In addition, in experiment [19], the max response is 16.5%.
